Laboratory results as given in PubChem BioAssay (NCATS).
Inconclusive results are not listed. Activity calls are given as the source filed them. The call rests on the fitted dose curve; in most records, active means well fitted inhibition curve with a large enough effect; inconclusive means small, poorly fitted or top-dose-only effect; inactive means flat fitted curve, though single readings scatter.

Each compound was assayed on CRL-7250 (assay: Cytotoxic Profiling of Annotated Libraries Using Quantitative High-Throughput Screening (AID 1296008; further: nearly all actives have a fitted effect of over 60% in size)). Settings: Five cell lines viability, CellTiter-Glo ATP luminescence, 48-72 h; max response: active compounds read low.
Procedure, shortened: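 Cells exposed to compounds for 48 or 72 hr at 37 degrees Celsius. Viability read as ATP-coupled luminescence with CellTiter-Glo after 10 min at room temperature.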
On the % scale 0 is the no-effect control and ±100 the full control effect.

Row | Structure (SMILES) | max response | outcome
1 | COc1ccc2cc(C=O)ccc2c1 | 3.03% (inactive) | –
2 | CCCCCCn1c(=O)c2c(ncn2C)n(C)c1=O | – | inactive
3 | CCC(=O)O[C@]1(C(=O)COC)[C@@H](C)C[C@H]2[C@@H]3CCC4=CC(=O)C=C[C@]4(C)C3(F)[C@@H](O)C[C@@]21C (stereo not given in full) | – | inactive
4 | Cc1onc(-c2ccccc2)c1C(=O)Cl | -2.71% (inactive) | –
5 | CC1(C)O[C@@H]2C[C@H]3[C@@H]4CCC5=CC(=O)C=C[C@]5(C)[C@@]4(F)[C@@H](O)C[C@]3(C)[C@]2(C(=O)CO)O1 | -0.473% (inactive) | –
6 | CC(=O)N(CC(O)CO)c1c(I)c(C(=O)NCCO)c(I)c(C(=O)NCC(O)CO)c1I (stereo not given) | -7.11% (inactive) | –
7 | CCCOc1ccc2c(c1)CC[C@@H]1[C@@H]2CC[C@]2(C)C(OC)CC[C@@H]12 (stereo not given in full) | -5.35% (inactive) | –
8 | COc1ccc2c(c1)c(CC(=O)OC/C=C(\C)CC/C=C(\C)CCC=C(C)C)c(C)n2C(=O)c1ccc(Cl)cc1 | – | inactive
9 | O=C(CCOCCOCCOCCOCCC(=O)Nc1c(I)cc(I)c(C(=O)O)c1I)Nc1c(I)cc(I)c(C(=O)O)c1I | -8.36% (inactive) | –
10 | Cc1[nH]cnc1-c1ccc(Cl)cc1 | – | inactive
11 | CCN(CC)CC(=O)Oc1ccc(NC(C)=O)cc1 | -7.74% (inactive) | –
12 | CCCCN(CCCC)C(C(N)=O)c1ccc(OC)cc1 (stereo not given) | – | inactive
13 | NS(=O)(=O)c1ccc(N2CCCCS2(=O)=O)cc1 | -11.1% (inactive) | –
14 | O=C1CC2(CCCC2)CC(=O)N1 | -7.34% (inactive) | –
15 | CC(C)C[C@@H]1[C@H](c2ccccc2)OC(=O)N1CCCN1CCCCCC1 | -2.82% (inactive) | –
16 | CCCCCCOC(=O)NC(=N)c1ccc(NCc2nc3cc(C(=O)N(CCC(=O)OCC)c4ccccn4)ccc3n2C)cc1 | 2.91% (inactive) | –
17 | CCCCCC1Nc2cc(C(F)(F)F)c(S(N)(=O)=O)cc2S(=O)(=O)N1 (stereo not given) | -8.64% (inactive) | –
18 | O=C(O)CCCC[C@@H]1SC[C@@H]2NC(=O)N[C@@H]21 | – | inactive
19 | CC1(C)O[C@@H]2C[C@H]3[C@@H]4C[C@H](F)C5=CC(=O)C=C[C@]5(C)[C@@]4(F)[C@@H](O)C[C@]3(C)[C@]2(C(=O)CO)O1 | -4.6% (inactive) | –
20 | CC(=O)N(c1onc(C)c1C)S(=O)(=O)c1ccc(N)cc1 | -16.4% (inactive) | –
